Compound activity: PubChem BioAssay, Paczesny and Yang Labs, IUPUI and University of Michigan
The sample as a whole holds a higher share of hits than the screen did.
ST2 inh – IL1RL1 inhibition. inhibition, % for hits at 17 µM. AlphaLISA ST2-Fc/biotin-IL-33 interaction, 1 h. Q01638. hit rate 2.3% among 78,000; in the data active means inhibition above about 30%
Target sequence (Q01638 whole entry, looked up): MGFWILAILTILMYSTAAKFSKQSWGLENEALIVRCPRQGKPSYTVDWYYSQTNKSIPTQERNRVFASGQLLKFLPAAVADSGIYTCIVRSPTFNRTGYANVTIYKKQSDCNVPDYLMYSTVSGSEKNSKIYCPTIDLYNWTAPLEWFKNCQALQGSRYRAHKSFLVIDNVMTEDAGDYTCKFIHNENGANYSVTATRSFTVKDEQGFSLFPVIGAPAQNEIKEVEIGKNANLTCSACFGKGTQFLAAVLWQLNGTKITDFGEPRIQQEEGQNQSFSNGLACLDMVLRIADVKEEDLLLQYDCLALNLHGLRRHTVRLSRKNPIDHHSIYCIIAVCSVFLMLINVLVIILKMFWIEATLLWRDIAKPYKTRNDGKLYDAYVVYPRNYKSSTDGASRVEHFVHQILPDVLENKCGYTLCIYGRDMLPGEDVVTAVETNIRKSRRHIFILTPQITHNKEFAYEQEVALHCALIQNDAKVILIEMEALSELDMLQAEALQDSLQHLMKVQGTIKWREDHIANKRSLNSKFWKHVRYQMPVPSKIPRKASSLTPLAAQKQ
A number is an active result; ! = not active in a repeat.

For COc1cccc(/C=C2/C=C(c3cc(OC)ccc3OC)OC2=O)c1 the results were ST2 inh 42%.
`CCOc1ccc(NCC(=O)c2ccc(Br)cc2)cc1` gave ST2 inh inactive.
CC1=C(C(N)=O)C(c2cccnc2)n2nc(SCc3ccccc3Cl)nc2N1 (configuration not stated) was read as ST2 inh inactive.
`COc1c(Br)cc(Br)cc1/C=C1\C(=O)N(c2ccccc2)N=C1C` gave ST2 inh inactive.
`COc1ccc(OC)c(S(=O)(=O)Nc2ccc(Br)cc2)c1` gave ST2 inh inactive.
For N#Cc1c(N)n(-c2ccc(C(=O)O)cc2)c2nc3ccccc3nc12 the results were ST2 inh 36%.
For CC(=O)c1ccc(OCCOc2ccc(C(C)=O)cc2)cc1 the results were ST2 inh inactive.
For CC(=O)c1ccc(NC(=O)c2noc3c2CCCC3)cc1 the results were ST2 inh inactive.
Screening COc1ccc(-c2nc3c4c5c(sc4ncn3n2)CCCCC5)cc1OC returned ST2 inh inactive.
For Cc1cc(C)cc(N2CCC(N3C[C@H](O)[C@@H](N4CCN(C)CC4)C3)CC2)c1 the results were ST2 inh inactive.
`CCOc1ccc(/C=C2\N=C(c3ccc([N+](=O)[O-])cc3)OC2=O)cc1` gave ST2 inh inactive.
`O=C(C#Cc1ccc([N+](=O)[O-])cc1)c1ccccc1` gave ST2 inh 33%.
Screening CC1=C[C@@H](CNC(=O)c2ccc(C#N)cc2)[C@H](C(C)C)C[C@H]1CC(=O)NCc1cccnc1 returned ST2 inh inactive.
`CC(C)CCNC(=O)C1CCCN1S(=O)(=O)c1cccc2nsnc12` (configuration not stated) gave ST2 inh inactive.
CN1C[C@@H](NS(=O)(=O)c2ccc(C#N)cc2)C[C@H]1c1nc(-c2ccccc2)no1 was read as ST2 inh 51%.
`O=C(COc1ccc([N+](=O)[O-])cc1)NCCc1ccccc1` gave ST2 inh inactive.
`COc1cccc(NC(=O)C2CCN(c3ccc(-c4cccs4)nn3)CC2)c1` gave ST2 inh inactive.
Cn1c(C(=O)NCc2ccco2)cc2c(=O)n3ccccc3nc21 was read as ST2 inh inactive.
`CN1C[C@@H](NC(=O)Nc2cccc(F)c2)C[C@H]1c1nc(-c2cccnc2)no1` gave ST2 inh inactive.
`COc1ccc(CN2C[C@H](O)C[C@H]2c2nc(-c3ccncc3)no2)cc1` gave ST2 inh inactive.
`O=C(Nc1ccccc1Cl)c1cc2ccccc2oc1=O` gave ST2 inh inactive.
For CN1C[C@@H](NC(=O)CCC(=O)O)C[C@H]1c1nc(-c2ccccc2)no1 the results were ST2 inh inactive.
`CC(Cn1cnc2ccccc21)C(=O)O` (configuration not stated) gave ST2 inh inactive.
For Brc1ccc(-c2ncnn2-c2ccc(Br)nc2)cc1 the results were ST2 inh inactive.
`COC(=O)C1=C(NC(=O)c2ccccc2F)CCS1` gave ST2 inh 39%.
For CCSC[C@H](N)C(=O)NCc1cnn2ccccc12 the results were ST2 inh inactive.
For CCN(CC)S(=O)(=O)c1ccc(Cl)c(C(=O)Nc2ccc([N+](=O)[O-])cc2)c1 the results were ST2 inh inactive.
For COc1ccc(CNc2ccc3c(c2)ncn3C)cc1OC the results were ST2 inh inactive.
For CCCc1ccc(Oc2cn[nH]c2-c2ccc(O)c(C)c2O)cc1 the results were ST2 inh inactive.
Screening Cc1ccc(-c2cc(N3CCN(S(=O)(=O)c4ccccc4C)CC3)ncn2)cc1 returned ST2 inh inactive.
`Clc1ccc(-c2ncnn2-c2ccc(Br)cc2)cc1` gave ST2 inh 33%!.
`COc1ccc2[nH]c3c(c2c1)CN(CC1(O)CCCN(CC2CCC2)C1=O)CC3` (configuration not stated) gave ST2 inh inactive.
Cc1ccc(NC(=O)Cc2ccc(F)cc2F)cc1 was read as ST2 inh inactive.
Fc1ccc(C2=NN(c3ccccc3)C(c3ccco3)C2)cc1 (configuration not stated) was read as ST2 inh 45%.
For Cn1c(=O)[nH]c(=O)c2c1nc(Br)n2Cc1ccc(F)cc1 the results were ST2 inh inactive.
For CCOC(=O)C1CCCN(C(=O)c2cn(CC(C)C)c(=O)c3cc(OC)c(OC)cc23)C1 (configuration not stated) the results were ST2 inh inactive.
For O=C(Nc1ccc(N2CCCC2)cc1)c1ccc(F)cc1 the results were ST2 inh 57%.
CC1(C(=O)Nc2ccc3c(c2)OC2(CCCCC2)O3)CC1(Cl)Cl (configuration not stated) was read as ST2 inh inactive.
COc1ccc(C2C3=C(CCCC3=O)NC3=C2C(=O)c2ccccc23)cc1 (configuration not stated) was read as ST2 inh inactive.
Screening CCOc1cc2c(cc1OCC)C(c1ccc(Br)cc1)OC(=O)C2 (configuration not stated) returned ST2 inh inactive.
For Cc1ccsc1[C@@H]1CCN(C(=O)Cn2cc(C)c(=O)[nH]c2=O)C[C@H]1O the results were ST2 inh inactive.
Screening N#C/C(=C/C=C/c1ccccc1)c1nc(-c2cccs2)cs1 returned ST2 inh 60%.
`O=C(O)c1cccnc1SC1CC(=O)N(c2ccc(N3CCOCC3)cc2)C1=O` (configuration not stated) gave ST2 inh inactive.
Screening Cn1c(=O)c2c(nc3n(CCO)c(C45CC6CC(CC(C6)C4)C5)cn23)n(C)c1=O returned ST2 inh inactive.
CN1C[C@@H](NC(=O)Nc2cccc(F)c2)C[C@H]1c1nc(-c2ccc(F)cc2)no1 was read as ST2 inh 36.0%.
COc1cc(OC)c(C2C(C#N)=C(N)OC3=C2C(=O)CC(C)(C)C3)cc1Br (configuration not stated) was read as ST2 inh inactive.
For Cc1c(NC(=O)C(c2ccccc2)c2ccccc2)cccc1[N+](=O)[O-] the results were ST2 inh 44%.
Screening COc1cccc(C2C(C(=O)Nc3cccnc3)=C(C)Nc3ncnn32)c1OC (configuration not stated) returned ST2 inh inactive.
Screening COCCN1CCC(C(=O)N2CCC(Oc3ccccc3F)CC2)C1 (configuration not stated) returned ST2 inh inactive.
CCN(CC)CC(=O)Nc1c(C(=O)c2ccccc2)oc2ccccc12 was read as ST2 inh 43%.
CC(Sc1nnc2n(C)c3ccccc3n12)C(=O)O (configuration not stated) was read as ST2 inh inactive.
`COC(=O)[C@@H]1Cc2ncn(C)c2CN1S(=O)(=O)c1ccc(C#N)cc1` gave ST2 inh inactive.
Screening COc1ccc(OC)c(C2C=C(Nc3ccccc3)C(=O)N2c2ccccc2)c1 (configuration not stated) returned ST2 inh inactive.
`COc1ccc(OC)c(S(=O)(=O)Nc2ccc(F)c(Cl)c2)c1` gave ST2 inh inactive.
For COc1ccc(OC)c(S(=O)(=O)Nc2ccccc2)c1 the results were ST2 inh inactive.
Clc1ccc(-c2ncnn2-c2ccccc2Cl)cc1 was read as ST2 inh inactive.
`COc1ccc(OC)c(/C=C2\SC(c3ccccc3)=NC2=O)c1` gave ST2 inh 51%.
O=C(Nc1nc(-c2cc3ccccc3oc2=O)cs1)c1ccccc1Br was read as ST2 inh inactive.
Screening COc1cc(C2c3[nH]c4ccccc4c3CCN2Cc2ccco2)ccc1F (configuration not stated) returned ST2 inh inactive.
For CCN(CC)CCn1c(-c2ccccc2)cn2c3ccccc3nc12 the results were ST2 inh inactive.
